This note sets out measurements from PubChem BioAssay (EPA / NIEHS).

The source made the active and inactive calls. How the source made its calls: active means hit-call score of the fitted dose curve at least 0.9, where 1 is the maximum; inactive means score below 0.9.

A short description of this experiment: ATG_EGR_CIS: Attagene CIS-FACTORIAL HepG2 Assay for human Early Growth Response 1 (EGR1) (AID 2282938). Conditions: HepG2 Attagene CIS-FACTORIAL EGR reporter mRNA; actives raise or lower the signal. The method, then:
ATG_CIS is a cell-based, multiplexed-readout assay that uses HepG2, a human liver cell line, with measurements taken at 24 hours after chemical dosing in a 24-well plate.ATG_EGR_CIS is one of 52 assay component(s) measured or calculated from the ATG_CIS assay. It is designed to make measurements of mRNA induction, a form of inducible reporter, as detected with fluorescence intensity signals by Reverse transcription polymerase chain reaction (RT-PCR) and Capillary electrophoresis technology.Data from the assay component ATG_EGR_CIS was analyzed into 1 assay endpoint. This assay endpoint, ATG_EGR_CIS, was analyzed with bidirectional fitting relative to DMSO as the negative control and baseline of activity. Using a type of inducible reporter, measures of mRNA for gain or loss-of-signal activity can be used to understand the reporter gene at the transcription factor-level as they relate to the gene EGR1. Furthermore, this assay endpoint can be referred to as a primary readout, because this assay has produced multiple assay endpoints where this one serves a reporter gene function. To generalize the intended target to other relatable targets, this assay endpoint is annotated to the dna binding intended target family, where the subfamily is zinc finger.
Human liver HepG2 cells are transiently transfected with multiple reporter transcription units (MRTUs) in 6-well plates using FuGene 6 reagent (Roche; 3 ml FuGene/1 mg DNA). The MRTU constructs are regulated by a cis-regulating element (promoter). […] A major difference between the CIS and TRANS system is that in CIS activities of endogenous TFs are measured, whereas the TRANS assay evaluates changes in activities of exogenous, chimeric NR-Gal4 proteins. […] At the end of 24 hour incubation, total RNA was isolated using TriZol reagent (Invitrogen). The isolated RNA is then reverse-transcribed using oligo(dT) primer and Mo-MLV reverse transcriptase (Invitrogen) with DNAse I (Ambion) treatment for 30 min. The one-tenth of the produced cDNA was amplified by PCR using Taq DNA polymerase (Invitrogen) and two reporter sequence-specific primers. The PCR products were fluorescently labeled by primer extension with 6-arboxyfluorescein (6-FAM) 5'-labeled reporter sequence-specific primer (2 min at 95 C, 20 s at 68 C and 10 min at 72 C) and these products were digested with 5U of HpaI (New England Biolabs) for 2h at 37 C. The fragments were purified using Qiaquick PCR columns (Qiagen), analyzed on an ABI 3130xL genetic analyzer (Applied Biosystems) with peak positions identified by using a set of X-rhodamine (ROX)-labeled MapMarker1000 molecular weight standards (BioVentures). The raw capillary electrophoresis data was processed using Attagraph software (Attagene).
Regarding `CCOc1ccc(NC(N)=O)cc1`, the molecule was classed as inactive.
`CCCCC1CCC(=O)O1` (stereo not given): the outcome was inactive.
As for `CCc1occc(=O)c1O`, the result was inactive.
Take `CCCCOCC(C)O` (stereo not given): the molecule was called inactive.
On to `C/C=C/C=C/CCCCCCCO`, for which the concentration at half-maximal activity (AC50) is 100 µM (active).
Regarding `CCCCC1C(=O)N(c2ccccc2)N(c2ccccc2)C1=O`, the result was inactive.
Regarding `CC(=O)CC(=O)Nc1ccccc1C`, the result was inactive.
Take `CC(C)=CCCC(C)=CC#N`: the result was inactive.
For `O=C(O)CCC(=O)O`, the molecule was called inactive.
For `CC(=O)CCC1=C(C)CCCC1(C)C`, the molecule was called inactive.
Take `CC(=O)CCC=C(C)C`: the molecule was called inactive.
`CC/C=C\C/C=C\C/C=C\CCCCCCCC(=O)OC`: the molecule was called inactive.
Take `C[Si](C)(C)N[Si](C)(C)C`: the result was inactive.
On to `CCCCOCCOCCOC(C)=O`, for which the outcome was inactive.
The same measure, in the same setting: in the case of `CCCCCCCC(=O)OCC` it was “inactive”; in that of `Cc1c(O)cccc1O`, “inactive”; in that of `CC1=CCC(C(C)C)C=C1` (stereo not given), “inactive”.
On to `O=C1CCCCC1C1CCCCC1` (stereo not given), for which the molecule was classed as inactive.
As for `CCCCCCCCCCCCC`, the outcome was inactive.
Take `Cc1ccc2c(c1)CCCN2`: the result was inactive.
`C=CCCCCCCCCC=O`: the molecule was called inactive.
As to `CC(C)CO`, the call was inactive.
Regarding `CCCCCCCOC(=O)c1ccc(O)cc1`, the molecule was called inactive.
Regarding `CCCCc1ccc(Cl)cc1`, the call was inactive.
For the molecule `CCC(=O)C1CC(C(C)C)CC=C1C` (stereo not given), the result was inactive.
As to `Cc1cc(=O)[nH]c(=O)[nH]1`, the molecule was classed as inactive.
Regarding `CC(C)C(=O)OCCOc1ccccc1`, the molecule was classed as inactive.
Turning to `CCCc1ccc(O)c(OC)c1`, the call was inactive.
In the case of `Nc1ccnc(=O)[nH]1`, the call was inactive.
Take `CC(C)(C)C1CCC(=O)CC1`: the result was inactive.
As to `Cc1ccccc1CCO`, the call was inactive.
In the case of `C1CNCCN1`, the result was inactive.
Turning to `CC(=O)/C=C/C1C(C)=CCCC1(C)C` (stereo not given), the molecule was classed as inactive.
Turning to `O=C(O)C(F)(F)C(F)(F)C(F)(F)C(F)(F)C(=O)O`, the call was inactive.
In the case of `Nc1nc(N)nc(-c2ccccc2)n1`, the molecule was classed as inactive.
On to `N=C1C=CC(=C(c2ccc(N)cc2)c2ccc(N)cc2)C=C1`, for which the molecule was called inactive.
As for `CCOC(=O)/C=C\C(=O)OCC`, the call was inactive.
The same measure, in the same setting: under `CCOC(=O)OC(=O)OCC` stands “inactive”; under `O=C1c2ccccc2C(=O)c2cc(S(=O)(=O)O)ccc21`, “inactive”.
With `O=C(O)CC(C(=O)O)S(=O)(=O)O` (stereo not given), the result was inactive.
